From ChEMBL document CHEMBL5308504, “Tm Shift (DSF) assay results for EUbOPEN Chemogenomics Library” (2023) come the findings set out here.

Values joined by “and” are separate entries in the source; they are usually repeats but may differ in a detail not shown here. Equal entries are not always repeated.

Test [1] deals with Bromodomain-containing protein 4 (Homo sapiens) (UniProt O60885). The following applies: Compound concentration 20.0 uM, Protein concentration 2.0 uM, Result type QC Liability.
For test [2], the target named is T1, Transcription intermediary factor 1-alpha (Homo sapiens) (UniProt O15164).
T1 sequence (whole entry): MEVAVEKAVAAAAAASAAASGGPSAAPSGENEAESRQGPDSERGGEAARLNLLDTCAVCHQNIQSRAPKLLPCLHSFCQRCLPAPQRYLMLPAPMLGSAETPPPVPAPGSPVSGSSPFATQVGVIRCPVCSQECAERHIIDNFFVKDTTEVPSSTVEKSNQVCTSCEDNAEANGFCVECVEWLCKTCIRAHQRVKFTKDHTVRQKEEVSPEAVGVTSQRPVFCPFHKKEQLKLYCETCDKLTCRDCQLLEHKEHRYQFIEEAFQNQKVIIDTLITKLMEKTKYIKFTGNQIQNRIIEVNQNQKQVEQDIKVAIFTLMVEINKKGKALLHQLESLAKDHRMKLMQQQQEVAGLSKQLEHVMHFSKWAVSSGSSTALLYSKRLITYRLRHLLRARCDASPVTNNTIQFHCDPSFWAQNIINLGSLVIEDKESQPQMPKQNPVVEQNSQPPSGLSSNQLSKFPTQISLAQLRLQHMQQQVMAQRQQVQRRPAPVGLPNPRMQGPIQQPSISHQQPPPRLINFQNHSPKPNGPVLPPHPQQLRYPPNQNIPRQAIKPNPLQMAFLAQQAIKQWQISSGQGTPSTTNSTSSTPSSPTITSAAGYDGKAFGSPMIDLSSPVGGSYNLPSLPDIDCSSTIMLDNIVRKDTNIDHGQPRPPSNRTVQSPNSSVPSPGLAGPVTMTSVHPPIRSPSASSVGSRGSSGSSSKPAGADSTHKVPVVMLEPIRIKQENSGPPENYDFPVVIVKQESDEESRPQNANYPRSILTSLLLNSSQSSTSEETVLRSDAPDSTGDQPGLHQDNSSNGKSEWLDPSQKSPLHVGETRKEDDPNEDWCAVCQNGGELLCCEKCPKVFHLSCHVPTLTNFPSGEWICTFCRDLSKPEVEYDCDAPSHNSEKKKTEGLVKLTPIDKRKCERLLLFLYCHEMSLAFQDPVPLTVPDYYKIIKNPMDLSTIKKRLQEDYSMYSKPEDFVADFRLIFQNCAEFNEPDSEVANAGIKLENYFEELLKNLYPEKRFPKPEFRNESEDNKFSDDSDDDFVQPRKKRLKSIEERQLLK
Conditions: Compound concentration 20.0 uM, Protein concentration 2.0 uM, Result type QC Liability.

As to `C/C=C1\C(=O)CC2C3CCC4=CC(=O)CC[C@]4(C)C3CC[C@]12C` (some centres undefined), the values for the shift in melting temperature (ΔTm) in test [1] and in test [2] were -2.62 °C and -2.32 °C, respectively.

For the compound `CN1CCN(C(=O)c2ccc(N(C)c3ncc(C(F)(F)F)c(N[C@@H]4CCC[C@@H]4C(N)=O)n3)cc2)CC1`, the figures for the ΔTm in test [1] and in test [2] were -1.86 °C and 0.25 °C, respectively.

For the compound `O=C(Cc1ccccc1)Nc1nnc(N2CC[C@@H]3[C@H]2CN3c2cccnn2)s1`, the thermal shift (ΔTm) in test [1] was -3.72 °C; in test [2], -3.22 °C.

Turning to `COc1ccccc1Nc1nc(-c2nn(Cc3c(F)cc(OCCCO)cc3F)c3ccccc23)ncc1OC`, the thermal shift (ΔTm) was -0.6 °C in test [1] and -1.94 °C in test [2].

As to `CC[C@H](CO)Nc1nc(Nc2cccc(-c3ccccn3)c2)c2ncn(C(C)C)c2n1`, the ΔTm is -1.32 °C in test [1] and -3.54 °C in test [2].

On to `N#Cc1cccc(-c2c[nH]c3ncnc(N4CCOCC4)c23)c1`, for which the values for the ΔTm in test [1] and in test [2] were -2.27 °C and -2.93 °C, respectively.

Consider `c1ccc(C(OC2CCN(CCCc3nnn[nH]3)CC2)c2ccccc2)cc1`, for which the results for the ΔTm in test [1] and in test [2] were -1 °C and -0.6 °C, respectively.

As for `CN1C(=O)c2c(nn(Cc3ccc(-c4cccc(F)n4)cc3)c2Nc2ccccc2)N2C1=N[C@@H]1CCC[C@@H]12`, the ΔTm in test [1] stood at 1.34 °C; in test [2], 0.8 °C.

Take `Cc1ccc(NC(=O)c2ccc(CN3CC[C@H](N(C)C)C3)c(C(F)(F)F)c2)cc1Nc1nccc(-c2cncnc2)n1`: the ΔTm in test [1] is -1.21 °C; in test [2], -0.69 °C.

As for `COc1cc(OC)cc(-c2cc3cnc(N)nc3nc2NC(=O)NC(C)(C)C)c1`, the thermal shift (ΔTm) in test [1] was -2.72 °C and 0.27 °C; in test [2], -2.2 °C and -1.8 °C.

On to `CN1CCN(C(=O)c2ccc3cc2OCCOCCNc2ccn4ncc-3c4n2)CC1`, for which the ΔTm in test [1] was 0.71 °C; in test [2], -0.01 °C.

Turning to `CCc1nc(-c2cccc(C)c2)c(-c2ccnc(NC(=O)c3ccccc3)c2)s1`, the shift in melting temperature (ΔTm) was -1.99 °C in test [1] and -1.26 °C in test [2].

Regarding `CCCCC[C@@](C)(O)/C=C/[C@H]1C(=O)CC(O)C1C/C=C\CCCC(=O)O` (some centres undefined), the shift in melting temperature (ΔTm) in test [1] is -1.7 °C; in test [2], -0.59 °C.

In the case of `NCc1ccc(OCCCc2sc(-c3ccc4c(c3)/C(=N/Nc3nc5ccccc5s3)CCC4)nc2C(=O)O)cc1`, the shift in melting temperature (ΔTm) in test [1] is -11 °C; in test [2] it was -0.58 °C.

As to `COC(=O)Nc1nc2c(s1)-c1c(c(-c3cccnc3)nn1-c1ccc(C3(N(C)C)CC3)cc1)CC2`, the thermal shift (ΔTm) in test [1] is -1.63 °C; in test [2], -3.18 °C.

Turning to `Nc1nccc(-c2c(-c3ccc(F)cc3)ncn2C2CCCCC2)n1`, the ΔTm is 0.24 °C in test [1] and -0.83 °C in test [2].

Consider `CCCCNc1ncc2c(-c3ccc(CN4CCN(C)CC4)cc3)cn([C@H]3CC[C@H](O)CC3)c2n1`, for which the values for the ΔTm in test [1] and in test [2] were -3.24 °C and -0.35 °C, respectively.

For `N#CC[C@H](C1CCCC1)n1cc(-c2ncnc3[nH]ccc23)cn1`, the ΔTm in test [1] was -0.65 °C; in test [2] it was -1.72 °C.

Consider `C[C@]12CC[C@@H]3c4ccc(O)cc4CC[C@H]3[C@@H]1C[C@H]1OC(=O)C[C@]12O`, for which the ΔTm is -11.6 °C in test [1] and 0.49 °C in test [2].

Consider `CSc1nc2c(c(=O)n(C)c(=O)n2C)n1C`, for which the results for the ΔTm in test [1] and in test [2] were -3.81 °C and -0.92 °C, respectively.

Regarding `COc1cc(N2CCN(C)CC2)ccc1Nc1ncc2c(n1)N(C)c1ccccc1C(=O)N2CC(F)(F)F`, the thermal shift (ΔTm) in test [1] was -1.21 °C; in test [2], -2.27 °C.

`O=C(Nc1ccc(-n2nc(-c3cccnc3)cc2C(F)(F)F)cn1)c1ccc(-c2ccccc2)c(F)c1`: the values for the shift in melting temperature (ΔTm) in test [1] and in test [2] were -2.41 °C and 0.2 °C, respectively.

With `Cc1cc2ncnn2cc1Nc1ncc2c(n1)n(C1CCOCC1)c(=O)n2C`, the thermal shift (ΔTm) in test [1] was -1.59 °C; in test [2] it was -4.66 °C.

For `NC(=O)C1CCCc2c1[nH]c1ccc(Cl)cc21` (centres undefined), the thermal shift (ΔTm) in test [1] was -1.42 °C; in test [2], -1.04 °C.

On to `CS(=O)(=O)c1cc(C2(NC(=O)c3cncc4c3cnn4-c3ccc(F)cc3)CC2)ccn1`, for which the shift in melting temperature (ΔTm) in test [1] is -1.64 °C; in test [2] it was 0.27 °C.

In the case of `COc1ccc(C(=O)N[C@H](C)c2cccc(C(=O)Nc3nc4c(s3)CN(C)CC4)c2)cc1C`, the ΔTm is -1.18 °C in test [1] and -2.54 °C in test [2].

With `Nc1ncc2c(n1)-c1c([nH]c3ccc(C4CC4)cc13)CCCC2`, the ΔTm in test [1] is -1.04 °C; in test [2], -1.92 °C.

Consider `Cc1nc2cccnc2n2c(-c3cc([C@@]4(O)CCCOC4)ccc3Cl)nnc12`, for which the results for the ΔTm in test [1] and in test [2] were -1.99 °C and 0.37 °C, respectively.

Regarding `COc1cnccc1Nc1nc(-c2nn(Cc3c(F)cc(OCCO)cc3F)c3ccccc23)ncc1OC`, the ΔTm in test [1] was 0.84 °C; in test [2], -4.33 °C.

As for `O=C(Cc1ccccc1)Nc1nnc(N2C[C@H]3C[C@@H]2CN3c2cccnn2)s1`, the ΔTm was -1.06 °C in test [1] and -2.54 °C in test [2].

Turning to `Cn1cc(Nc2nccc(N3CC4CCC(C3)N4C(=O)[C@@H]3CC3(F)F)n2)cn1`, the figures for the ΔTm in test [1] and in test [2] were -1.13 °C and -1.71 °C, respectively.

Consider `COc1cc2c(cc1CC=C(C)C)C(=O)C[C@@H](c1ccc(O)cc1)O2`, for which the values for the thermal shift (ΔTm) in test [1] and in test [2] were 0.4 °C and 0.63 °C, respectively.

Consider `CCc1nc(-c2cccc(C)c2)c(-c2ccncc2)s1`, for which the ΔTm in test [1] was 0.55 °C; in test [2], -3.01 °C.

With `COc1cc(F)ccc1-c1cc(Nc2cc(CS(C)(=N)=O)ccn2)ncc1F` (centres undefined), the ΔTm was 0.98 °C in test [1] and -2.98 °C in test [2].

Consider `CCS(=O)(=O)c1cc2cc(C[C@](O)(CC(C)(C)c3ccc(F)cc3C(N)=O)C(F)(F)F)[nH]c2cn1`, for which the shift in melting temperature (ΔTm) in test [1] is -2.16 °C; in test [2], 0.37 °C.

For `COc1c(-c2cn(C3CCC(=O)NC3=O)nn2)csc1C(=O)N1CCCC1` (centres undefined), the ΔTm in test [1] is -0.9 °C; in test [2], -2.25 °C.

With `CN1C(=O)c2ccccc2N(C)c2nc(Nc3cnn(C4CCNCC4)c3)ncc21`, the ΔTm in test [1] is 3.95 °C; in test [2], -1.94 °C.
